The structures appear in SMILES notation. Values joined by “and” are separate entries in the source; they are usually repeats but may differ in a detail not shown here. Identical values can stand only once. Records with an inconclusive call do not appear. Values without a mark were called inactive. Active and inactive are the calls of the source. Calls follow the shape of the dose curve; as a rule, active = well fitted activation curve with a large enough effect in the signal ratio; inconclusive = small, poorly fitted or top-dose-only effect, or effect the other way, or a change in a side signal; inactive = flat fitted curve, though single readings scatter; the % refers to the signal ratio.

The values that follow come from PubChem BioAssay (NCATS).
Potency is read from the fitted curve at half-maximal effect.

This assay can be described thus: qHTS assay for small molecule agonists of the antioxidant response element (ARE) signaling pathway (AID 651741). As to activation: % of control where 0% means no effect. As to conditions: HepG2 ARE-bla reporter, beta-lactamase FRET ratio, 16 h; series mostly up to 96 µM; activation: at the top concentration. The text has this: National Center for Advancing Translational Sciences [NCATS]
NIH Chemical Genomics Center [NCGC]
U.S. Environmental Protection Agency [EPA]
National Institutes of Environmental Health Sciences [NIEHS]
National Toxicology Program [NTP]
Oxidative stress has been implicated in the pathogenesis of a variety of diseases ranging from cancer to neurodegeneration. The antioxidant response element (ARE) signaling pathway plays an important role in the amelioration of oxidative stress. The CellSensor ARE-bla HepG2 cell line (Invitrogen) can be used for analyzing the Nrf2/antioxidant response signaling pathway. Nrf2 (NF-E2-related factor 2) and Nrf1 are transcription factors that bind to AREs and activate these genes. The CellSensor ARE-bla Hep G2 cell line contains a beta-lactamase reporter gene under control of the Antioxidant Response Element (ARE) stably integrated into HepG2 cells. The activation of the report gene under culture conditions can be detected by fluorescence intensity. This cell line can be used to screen chemicals in a 1536-well plate format and to identify agonists that induce oxidative stress.
The ARE-bla cells were dispensed at 2,000 cells/5 ul/well in 1536-well black wall/clear bottom plates using a Multidrop dispenser. After the assay plates were incubated at a 37 C/5% CO2 incubator for 5 hours, 23 nL of compounds dissolved in DMSO, positive controls or DMSO only was transferred to the assay plate by a pin tool. The plates were incubated at 37 C for 16 hours. After 1 uL of LiveBLAzer B/G FRET substrate was added using a Flying Reagent Dispenser, the plates were incubated at room temperature for 2 hours, and fluorescence intensity was measured by an Envision plate reader.
Regarding `O=C(O)C(F)(F)C(F)(F)C(F)(F)C(F)(F)C(F)(F)F`, the “activation” value is 6.38%.

As for `OC(Cn1cncn1)(c1ccc(F)cc1)c1ccccc1F` (stereo not given), the “activation” value was -1.49%.

Regarding `Cc1nn(C)c(Oc2ccccc2)c1/C=N/OCc1ccc(C(=O)OC(C)(C)C)cc1`, the Potency is 0.154 µM (active).

On to `O=C1c2ccccc2C(=O)C1C(=O)C(c1ccccc1)c1ccc(Cl)cc1` (stereo not given), for which the Potency was 54.5 µM (active).

Regarding `CCOC(=O)Nc1cccc(OC(=O)Nc2ccccc2)c1`, the Potency is 24.3 µM (active).

Turning to `O=C1C2(Cl)C3(Cl)C4(Cl)C(Cl)(Cl)C5(Cl)C3(Cl)C1(Cl)C5(Cl)C24Cl` (stereo not given), the Potency was 66.8 µM (active).

For the compound `COc1cc(Cl)c(OC)cc1Cl`, the “activation” value is -2.53%.

Turning to `O=C/C(Cl)=C(/Cl)C(=O)O`, the Potency was 30.6 µM (active).

Regarding `CCCOc1nn(C(=O)NS(=O)(=O)c2ccccc2C(=O)OC)c(=O)n1C`, the “activation” value was 8.38%.

Turning to `COP(=O)(OC)SCn1c(=O)oc2cc(Cl)cnc21`, the Potency was 27.3 µM (active).

As to `Cc1nc(N(C)C)nc(OC(=O)N(C)C)c1C`, the “activation” value is -3.45%.

In the case of `Nc1cccc(Cl)c1Cl`, the “activation” value is 2.16%.

As for `COCC(=O)N(c1c(C)cccc1C)[C@H](C)C(=O)OC`, the “activation” value is -4.36%.

As for `CCOP(=O)(SC(C)CC)SC(C)CC` (stereo not given), the “activation” value is 7.1%.

As to `Cc1cc(Cl)ccc1N=CN(C)C`, the “activation” value is 7.79%.

Turning to `CNC(=O)Oc1ccc(N(C)C)c(C)c1`, the Potency is 54.5 µM (active).

For the compound `ClC1=C(Cl)C2(Cl)C3C(Cl)C(Cl)CC3C1(Cl)C2(Cl)Cl` (stereo not given), the Potency is 66.8 µM (active).

For `CC(C)C(=O)OCC(C)(C)C(OC(=O)C(C)C)C(C)C` (stereo not given), the “activation” value was 2.49%.

On to `Clc1ccc(C(c2ccc(Cl)cc2)C(Cl)Cl)cc1`, for which the Potency was 66.8 µM (active) and 61.1 µM (active).

For `CON=C(C(=O)OC)c1ccccc1CO/N=C(\C)c1cccc(C(F)(F)F)c1`, the Potency is 8.63 µM (active).

Take `CC1(C(=O)Nc2ccc(O)c(Cl)c2Cl)CCCCC1`: the Potency is 30.6 µM (active).

On to `O=[N+]([O-])C(Br)Br`, for which the Potency was 47.3 µM (active).

On to `COP(=O)(OC)O/C(=C\Cl)c1cc(Cl)c(Cl)cc1Cl`, for which the Potency was 37.6 µM (active).

In the case of `CCN(CC)C(=O)C(C)Oc1cccc2ccccc12` (stereo not given), the “activation” value is -1.3%.

As to `CCC[CH2][Sn]1([CH2]CCC)[O]C(=O)C=CC(=O)[O]1`, the Potency was 2.17 µM (active).

In the case of `CC[C@H]1CCCC(O[C@H]2CC[C@H](N(C)C)[C@@H](C)O2)[C@@H](C)C(=O)C2=C[C@@H]3[C@@H](C=C[C@@H]4C[C@@H](O[C@@H]5O[C@@H](C)[C@H](OC)[C@@H](OC)[C@H]5OC)C[C@@H]34)[C@@H]2CC(=O)O1` (stereo not given in full), the Potency was 48.6 µM (active).

Consider `CCOC(=O)COc1cc(-c2nn(C)c(OC(F)F)c2Cl)c(F)cc1Cl`, for which the Potency is 17.2 µM (active).

Regarding `CNC(=O)O/N=C(\C)SC`, the “activation” value was 1.96%.

Take `CCCCCCCCCCCCCCC(Br)C(=O)O` (stereo not given): the Potency was 21.7 µM (active).

On to `c1ccc2cc3c(ccc4ccccc43)cc2c1`, for which the Potency is 12.2 µM (active).

Consider `CN(C)c1ccc(Cc2ccc(N(C)C)cc2)cc1`, for which the “activation” value was 14.7%.

Take `CC1COC(Cn2cncn2)(c2ccc(Oc3ccc(Cl)cc3)cc2Cl)O1` (stereo not given): the Potency is 15.4 µM (active).

In the case of `N#CC(Cl)Cl`, the Potency was 26.6 µM (active).

Take `CN(c1c(Br)cc(Br)cc1Br)c1c([N+](=O)[O-])cc([N+](=O)[O-])cc1C(F)(F)F`: the Potency is 5.45 µM (active).

Take `N#CN=C1SCCN1Cc1ccc(Cl)nc1`: the “activation” value is 3.71%.

Regarding `COc1cc(OC)nc(NC(=O)NS(=O)(=O)c2ncccc2OCC(F)(F)F)n1`, the “activation” value was 6.15%.

On to `CSc1nnc(C(C)(C)C)c(=O)n1N`, for which the “activation” value was 8.67%.

Take `CCNc1nc(NC(C)C)nc(SC)n1`: the “activation” value was 3.02%.

With `CC(C)C1(C)N=C(c2ncccc2C(=O)O)NC1=O` (stereo not given), the “activation” value was -3.21%.

Turning to `CCOP(=S)(OCC)Oc1ccc(S(C)=O)cc1` (stereo not given), the “activation” value was 3.75%.
